# About 4,000 (25%) of roughly 16,000 compounds were called active. Inconclusive results (about 26%) are left out. Calls follow the shape of the dose curve; as a rule, active = well fitted curve in the direction sought with a large enough effect; inconclusive = small, poorly fitted or top-dose-only effect, or effect the other way; inactive = no such curve, though single readings can be large or run the other way. These entries were drawn from the full list.
# Target: Cytochrome P450 2C9 (Homo sapiens) (UniProt P11712)
# Test: Cytochrome panel assay with activity outcomes
# Settings: recombinant CYP, pro-luciferin dealkylation, luminescence, p450-cyp2c9; series mostly up to 57.1 µM; activity, negative = inhibition: at the top concentration
# % is scaled to controls: 0 for no effect and ±100 for the full control effect.
# Chain of Cytochrome P450 2C9 (Homo sapiens) (P11712 whole entry, looked up): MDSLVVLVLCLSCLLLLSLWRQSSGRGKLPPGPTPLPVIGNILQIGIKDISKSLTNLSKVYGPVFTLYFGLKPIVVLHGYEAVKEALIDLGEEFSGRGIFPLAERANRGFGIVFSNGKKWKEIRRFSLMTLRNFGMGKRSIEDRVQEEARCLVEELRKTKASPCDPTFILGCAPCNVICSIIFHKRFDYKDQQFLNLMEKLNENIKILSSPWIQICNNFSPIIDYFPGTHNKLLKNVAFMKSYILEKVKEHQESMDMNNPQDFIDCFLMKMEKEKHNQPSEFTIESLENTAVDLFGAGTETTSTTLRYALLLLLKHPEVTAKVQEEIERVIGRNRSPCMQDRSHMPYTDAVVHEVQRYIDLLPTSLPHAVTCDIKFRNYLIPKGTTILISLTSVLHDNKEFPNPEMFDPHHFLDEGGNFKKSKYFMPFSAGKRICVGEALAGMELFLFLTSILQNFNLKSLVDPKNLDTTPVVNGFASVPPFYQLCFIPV
Compound,"activity, negative = inhibition",AC50
N#Cc1c(N)nc2c(c1-c1cccc(O)c1)CCCCCC2,–,8.91 µM (active)
CO[C@H]1COC(=O)[C@H](C)COC(=O)C/C=C\[C@@H](C)[C@H](OC)COC(=O)C/C=C\[C@@H]1C,8.36% [at 11.4 µM] (inactive),–
O=C(CCN1C(=O)c2ccccc2C1=O)Oc1ccc2ccccc2c1,-2.31% (inactive),–
CCS(=O)(=O)N1CCC(C(=O)NCCCN2CCCC2)CC1,14.5% (inactive),–
Cc1ccccc1-c1cncnc1NCc1ccccc1,-7.47% [at 2.29 µM] (inactive),–
O=C(NCCc1ccccc1)C(=O)NN=C1CCCC1,-22.4% (inactive),–
CCNc1ncc2nc(-c3cccs3)c(=O)n(CCc3ccccc3)c2n1,-4.57% (inactive),–
O=C1CSC2(CCN(CCCN3c4ccccc4Sc4ccc(Cl)cc43)CC2)N1,4.61% [at 11.4 µM] (inactive),–
Cn1cnc([N+](=O)[O-])c1Sc1nc(N)nc2c1ncn2Cc1ccccc1,4.6% [at 11.4 µM] (inactive),–
CO[C@H]1COC(=O)CCC[C@H](C)[C@H](OC)COC(=O)C/C=C\[C@@H]1C,25.3% [at 11.4 µM] (inactive),–
Cc1cc(C)cc(C(=O)N(NC(=O)Nc2ccc(Cl)cc2)C(C)(C)C)c1,–,5.01 µM (active)
COCCCNCC(=O)c1c(N)n(Cc2ccccc2)c(=O)n(C)c1=O,-17.7% (inactive),–
CCOc1nc(NC(C)C)nc(NC(C)C)n1,1.15% (inactive),–
O=[N+]([O-])c1cccc(-c2nc(-c3cccs3)c(-c3cccs3)[nH]2)c1,–,1.58 µM (active)
Cc1ccc(-c2ccc(=O)n(CC(=O)NCc3ccco3)n2)cc1,–,7.94 µM (active)
CO/N=C/c1ccc(N2CCN(C(=O)c3ccc(Cl)cc3Cl)CC2)c([N+](=O)[O-])c1,–,7.94 µM (active)
COc1ccc(C(=O)N2CCC[C@@]3(CCN(c4cccc(-c5ccccc5)c4)C3)C2)cc1,-25.3% (inactive),–
CC(C)NC(=O)N1CCCC2(CCN(C(=O)c3ccncc3)CC2)C1,17% (inactive),–
COc1ncc2nc(-c3cn(C)c4ccccc34)c(=O)n(Cc3ccc(F)cc3)c2n1,5.67% (inactive),–
COc1ccc(-c2cc([C@H](O)[C@@H]3CCCCN3)c3ccccc3n2)cc1,3.54% [at 11.4 µM] (inactive),–
O=C(c1ccncc1)N1CCC2(CCCN(Cc3ccccc3)C2)CC1,-5.36% (inactive),–
CCCC(=O)Nc1nc(C(=O)OCC)cs1,-26.8% (inactive),–
CCCCn1nnnc1SCC(=O)N1CCCC1,-25.2% (inactive),–
Clc1cccc(C=NC=Nc2cccc(Cl)c2)c1,-9.46% (inactive),–

Compound,"activity, negative = inhibition",AC50
COc1ncc2ncc(=O)n(C)c2n1,14.6% (inactive),–
CC1=CC(=O)CC(C)(C)[C@]1(O)/C=C\C(C)=C\C(=O)O,9.93% [at 11.4 µM] (inactive),–
COC(=O)CCCC(=O)O,-1.69% [at 11.4 µM] (inactive),–
CCOc1ncccc1C(=O)OCC(=O)Nc1cc(C)ccc1C,–,8.91 µM (active)
CC(=O)Nc1cc(C(F)(F)F)ccc1Oc1cccc(Br)c1,–,3.98 µM (active)
O=C(NCc1ccccc1)c1cccc(COc2cccc(Cl)c2)c1,–,17.8 µM (active)
N=C(C[C@@H](O)COc1ccccc1-c1ccccc1)N1CCCCC1,-27.4% (inactive),–
OCCCNCc1ccccn1,9.34% [at 11.4 µM] (inactive),–
Cn1c(-c2ccccc2)cnc1N,5.03% (inactive),–
Cn1nccc1C(=O)Nc1ccc(Cl)cc1,-23% (inactive),–
Cc1ccccc1OCCNc1ccc(C(F)(F)F)cc1[N+](=O)[O-],–,3.55 µM (active)
CCN(CC)S(=O)(=O)N1CCC(C(=O)NCc2ccc(C)cc2)CC1,-7.02% (inactive),–
CC(=O)/C=C/c1ccc2ccccc2n1,-7.35% (inactive),–
COCCNC(=O)C(c1ccc(C)o1)N(CC1CCCO1)C(=O)Cn1nnc2ccccc21 (stereo not given),-0.853% (inactive),–
CC(C)=CCC/C(C)=C/CO/N=C1/C[C@@H](O)[C@@H](O)[C@@H]2[C@@H]3C(=O)N(C4CCCCC4)C(=O)[C@H]3CC[C@H]12,-5.92% [at 11.4 µM] (inactive),–
N[C@H](CCC(=O)NCC(=O)O)C(=O)O,–,inactive
Cc1ccc(CS(=O)(=O)CCC(=O)NCCCN2CCCC2)cc1,-9.15% (inactive),–
COc1ccc(/C=C(/C(=O)Nc2ccccc2C(=O)NC(C)C)c2ccccc2)cc1,–,10 µM (active)
COc1ccccc1CN1CCC2(CC1)CCN(C(=O)c1ccco1)CC2,11.3% (inactive),–
O=C(/C=C/c1ccccc1)N/C(=C/c1ccccc1)C(=O)Nc1ccccc1O,–,4.47 µM (active)
CC1=NNC(=S)NCCCN2CCN(CCCNC(=S)NN=C(C)C=NNC(=S)NCCCN3CCN(CCCNC(=S)NN=C1)CC3)CC2,5.77% [at 11.4 µM] (inactive),–
Cn1cccc1C(=O)N1CCC[C@@]2(CCN(Cc3ccc(C#N)cc3)C2)C1,14.1% (inactive),–
NNC(=O)c1nn(-c2ccc(Cl)cc2)ccc1=O,–,inactive
CN(C)c1ncc2nc(-c3ccccc3)c(=O)n(CCC#N)c2n1,-14.9% (inactive),–

Compound,"activity, negative = inhibition",AC50
CCOC(=O)n1c(=O)n(Cc2c(Cl)cccc2Cl)c2ccccc21,–,3.98 µM (active)
Cc1noc(C)c1C(=O)N1CCC2(CCCN(C(=O)Nc3ccccc3)C2)CC1,3.13% (inactive),–
CCC(C)C(NC(=O)OCc1ccccc1)C(=O)OCN1C(=O)c2ccccc2C1=O (stereo not given),–,12.6 µM (active)
COc1cccc(NC(=O)c2oc3ccccc3c2NC(=O)c2ccc3c(c2)OCO3)c1,–,3.55 µM (active)
CNc1cc(CSC)nc(SCc2ccc(Cl)c(Cl)c2)n1,–,8.91 µM (active)
CCCC(=O)Nc1ccc(C(=O)NNC(=S)NC(=O)c2cccs2)cc1,–,20 µM (active)
Cn1cccc1CC(=O)N/N=C\c1cccs1,-23.2% (inactive),–
CC(NC(=O)c1cccc(F)c1)C(c1cccs1)N1CCN(C)CC1 (stereo not given),-13% (inactive),–
N#CCCn1c(=O)c(CCc2ccccc2)nc2cnc(Nc3ccccc3)nc21,18.1% (inactive),–
O=C(O)c1ccc2c3c1cccc3c(=O)n1c3ccccc3nc21,–,0.158 µM (active)
Cn1c(=O)c2[nH]c(CCCc3ccc([N+](=O)[O-])cc3)nc2n(C)c1=O,1.93% [at 11.4 µM] (inactive),–
COC(=O)[C@@]1(Cc2ccccc2)[C@H]2c3cc(C(=O)N4CCCC4)n(Cc4cc(F)cc5c4OCOC5)c3C[C@H]2CN1C(=O)c1ccccc1,–,0.316 µM (active)
COc1ccccc1CNC(=O)C/C(C)=N/NC(=O)Cc1ccccc1,13.2% (inactive),–
CS(=O)(=O)c1ccc(-c2cc(Br)sc2-c2ccc(F)cc2)cc1,–,0.794 µM (active)
O=C(c1ccncc1)N1CCC2(CCN(Cc3ccccc3)CC2)CC1,4.16% (inactive),–
C=C(CC1([C@@H](NP(=O)(c2ccccc2)c2ccccc2)[C@H]2C[C@@H]2CCCC)CC1)c1ccccc1,–,10 µM (active)
CCc1ccc(NC(=S)N2CCN(c3cccc(C(F)(F)F)c3)CC2)cc1,-24.1% (inactive),–
Cc1ccc(C)c(NC(=O)C2CC3c4ccccc4C2c2ccccc23)c1 (stereo not given),–,5.01 µM (active)
CCOc1ccc(C2C(C(=O)O)c3ccccc3C(=O)N2CCN2CCOCC2)cc1 (stereo not given),7.76% (inactive),–
N#Cc1cc2nc(O)c(O)nc2cc1[N+](=O)[O-],-3.14% (inactive),–
CN(C)c1ncc2nc(-c3ccc(Cl)cc3)c(=O)n(C)c2n1,5.21% (inactive),–
CC(=O)OC[C@H]1O[C@@H](ON=C(C)C)[C@H](OC(C)=O)[C@@H](OC(C)=O)[C@H]1OC(C)=O,6.05% [at 11.4 µM] (inactive),–
N#Cc1c(-c2ccccc2)nc2n(c1=O)CCS2,-5.83% (inactive),–
CCOc1cc(NC(=O)c2ccccc2[N+](=O)[O-])c(OCC)cc1NC(=O)CC(C)C,14.7% (inactive),–

Compound,"activity, negative = inhibition",AC50
COc1ccc(O[C@H]2C=C[C@@H](c3ccccc3)O[C@H]2CO/N=C(/C)CCC(=O)OC[C@@H]2O[C@H](c3ccccc3)C=C[C@@H]2Oc2ccc(OC)cc2)cc1,-3.16% [at 11.4 µM] (inactive),–
Cc1ccc(C)c(C(=O)CN2C(=O)c3ccccc3S2(=O)=O)c1,-7.55% (inactive),–
CC(=O)Oc1ccc2ccccc2c1C(NC(=O)Cc1ccccc1)c1ccc(Cl)cc1 (stereo not given),–,1.78 µM (active)
Cc1ccccc1-c1cc(NCc2ccccc2)ncn1,-15.2% [at 2.29 µM] (inactive),–
CC(C)=CCC/C(C)=C/CO/N=C1/C[C@@H](O)[C@@H](O)[C@@H]2[C@H]3C(=O)N(c4ccc(F)cc4F)C(=O)[C@@H]3CC[C@@H]12,-4.09% [at 11.4 µM] (inactive),–
Cc1nc2cnc(N(C)C)nc2n(CCC#N)c1=O,21.7% (inactive),–
Cc1c(C(=O)NN2CCOCC2)nn(-c2ccc(Cl)cc2Cl)c1-c1ccc(I)cc1,–,6.31 µM (active)
CNC(=O)NC(=O)CSc1nnc(-c2ccco2)n1Cc1ccccc1,-10% (inactive),–
N=c1ccn2c(n1)O[C@H]1[C@@H](OP(=O)(O)O)[C@H](CO)O[C@H]12,5.28% [at 11.4 µM] (inactive),–
Cc1cccc(NC(=O)CSc2nc3nc(C)cc(C)c3c(=O)[nH]2)c1,–,7.94 µM (active)
C=CCn1c(SC(C)C(=O)NCc2ccc3c(c2)OCO3)nc2scc(-c3ccccc3)c2c1=O (stereo not given),–,2.51 µM (active)
COC(=O)N1CCC[C@@]2(CCN(c3ncccn3)C2)C1,4.65% (inactive),–
COc1ccc(N(C(=O)COc2ccccc2OC)S(=O)(=O)c2ccc(C)cc2)cc1,–,1 µM (active)
COC(=O)CCC(=O)Nc1cccc(C(=O)Nc2cccc(Cl)c2)c1,–,3.16 µM (active)
O=C(NCCOC(=O)c1ccc(C(=O)OCCNC(=O)c2cccnc2)s1)c1cccnc1,–,3.98 µM (active)
CCOC(=O)c1c(-c2ccccc2)cn2ccccc12,–,3.55 µM (active)
Nc1c(S(=O)(=O)O)cc(Nc2cccc(S(N)(=O)=O)c2)c2c1C(=O)c1ccccc1C2=O,–,3.16 µM (active)
CN(C)c1nc(-c2cccc(NS(C)(=O)=O)c2)nc2ccccc12,15.7% [at 2.29 µM] (inactive),–
O=C1Nc2ccccc2Nc2ncccc21,-14.8% (inactive),–
Cc1ccc(Nc2c([N+](=O)[O-])ccc3c2=NC2(CCCCC2)N=3)cc1,–,5.01 µM (active)
O=C(O)c1ccc(S(=O)(=O)N=Nc2c(O)[nH]c3ccccc23)cc1,3.79% [at 11.4 µM] (inactive),–
COc1cc(/C=C2/C(=N)N3OC(C)=CC3=NC2=O)ccc1OCCOc1ccc(C)cc1,-13.9% (inactive),–
CC(=O)N[C@H](Cc1ccc(O)cc1)C(=O)O,2.06% [at 11.4 µM] (inactive),–

# From PubChem BioAssay AID1851 (National Center for Advancing Translational Sciences (NCATS), 2009)
